The supplement of paper PMC8975748
Where a name gives a salt, the structure may show the parent alone.

test system: Saccharomyces cerevisiae BY4741 SeMeCo community; test: z-score of subpopulation abundance vs DMSO median, subpopulation auxotrophic for HLUM; higher = larger share of this subpopulation than in DMSO controls; conditions: 10 µM; 24 h; SM minimal medium; subpopulation (auxotrophy): HLUM
Method in brief: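 A community of Saccharomyces cerevisiae BY4741 was built from four plasmids that each restored one auxotrophy and encoded a distinct fluorescent protein. Pre-grown overnight to OD600 1.0 and diluted to 0.3, it was dispensed at 70 µl into 384-well plates acoustically predosed with library drugs for a final 10 µM, and grown 24 h in minimal SM medium. Cells were then paraformaldehyde-fixed and imaged by automated confocal microscopy. Thresholds and autofluorescence correction came from single-auxotroph fluorescent strains, and each subpopulation's abundance was scored as a z-score relative to the vehicle-well median.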

SMILES | z-score of subpopulation abundance
CN[C@@H]1[C@H](O[C@H]2[C@H](O[C@H]3[C@H](O)[C@@H](O)[C@H](NC(=N)N)[C@@H](O)[C@@H]3NC(=N)N)O[C@@H](C)[C@]2(O)CO)O[C@@H](CO)[C@H](O)[C@H]1O [Dihydrostreptomycin sulfate] | 0.3
C=CCc1ccc(O)c(-c2ccc(O)c(CC=C)c2)c1 [Honokiol] | -0.84
COCC(=O)Nc1cc(Sc2ccccc2)ccc1N=C(NC(=O)OC)NC(=O)OC [Febantel] | -0.82
Cc1ccsc1/C=C/C1=NCCCN1C [Morantel tartrate] | -0.47
CCn1cc(C(=O)O)c(=O)c2cc(F)c(N3CCNCC3)cc21 [Norfloxacin] | -0.9
COC(=O)C1=C(C)NC(C)=C(C(=O)OC2CCCN(Cc3ccccc3)C2)C1c1cccc([N+](=O)[O-])c1 (stereo not given) [Benidipine HCl] | -0.21
CC1=Nc2ccc(Cl)cc2S(=O)(=O)N1 [Diazoxide] | -1.32
O=C(O)c1cc(O)c2c(c1)[C@H]([C@H]1c3cc(C(=O)O)cc(O)c3C(=O)c3c(O[C@@H]4O[C@H](CO)[C@@H](O)[C@H](O)[C@H]4O)cccc31)c1cccc(O[C@@H]3O[C@H](CO)[C@@H](O)[C@H](O)[C@H]3O)c1C2=O [Sennoside A] | -1.25
COc1ccc2cc(CCC(C)=O)ccc2c1 [Nabumetone] | -1.51
CO/N=C(\C(=O)N[C@@H]1C(=O)N2C(C(=O)O)=C(CSc3nc(=O)c(O)nn3C)CS[C@H]12)c1csc(N)n1 [Ceftriaxone Sodium Trihydrate] | 0.83
